The values below come from article PMC12136788.

The labels stand for the following.
T1: UNK ZnF1-3 (human, UniProt Q9C0B0 31-174)
T1 sequence: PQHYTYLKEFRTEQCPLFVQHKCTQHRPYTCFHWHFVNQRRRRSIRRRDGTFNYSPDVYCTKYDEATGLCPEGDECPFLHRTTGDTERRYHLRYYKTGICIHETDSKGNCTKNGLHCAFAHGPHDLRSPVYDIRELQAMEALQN

B1: chr16:94664741:94664742:+_ENSMUSG00000040785_ENSMUST00000117648|mus_hu|mus_mus_mus_hu_False|8_68 (ssRNA)
RNA: GGGAGUUCUACAGUCCGACGAUCUGGUACUGAUCUUGGUAGCUGAUAUUCAGGAGAAAGGCUGGCCAAAGGUGUGUAUAUGCUGGUGUACUGGGGCAAACCUGGUAACACGUUUAUGUAUGCUGGCCGCUGGGUGAUGAUAUCCAACAGAGGAUUGAGCAUCA
B2: chrX:53596632:53596633:-_ENSG00000086758_ENST00000262854|hu_mus|FALSE|FALSE (ssRNA)
RNA: GGGAGUUCUACAGUCCGACGAUCGGCGUGCUUCUCUGUACUCUCAGCCAUAGCAAGCGCCCGUCCCAGGGCUGCUUUCACUUCAUUCACUAGGGCCACUUGAGCAUCUGUGCCACUCCCCGCAGCAGCCAGACUUGCAAGGAACAACAGAGGAUUGAGCAUCA
B3: chr12:39756943:39756944:-_ENSG00000139116_ENST00000544797|hu_mus|hu_hu_hu_mus_False|18_98 (ssRNA)
RNA: GGGAGUUCUACAGUCCGACGAUCGGUUUGGCUGUUACCCCCGAGGGAAUCCUGCAAGAGUCUUGUCAGCUUAGAGUCUCUGUAAGGGACAUGGGUGGCUCUCUUGCUCUUGUCCCCCAAGGCACUUAUUACAUUCCCAAGAGCCAACAGAGGAUUGAGCAUCA
B4: chr12:96663167:96663168:+_ENSG00000111145_ENST00000228741|hu_mus|FALSE|FALSE (ssRNA)
RNA: GGGAGUUCUACAGUCCGACGAUCUCUGGGUCCACAGGAGAAUCAUGGUAGUUGGAAGAAAAGGAAUCAACAGGCAGACUUACAGUCAUGGGAACAUUUCCAACCAGCGUUUAUAGUUUAAAGGUCGACAGAAGGUCAUCUUGUCAACAGAGGAUUGAGCAUCA
B5: chr7:75932113:75932114:+_ENSG00000106211_ENST00000248553|hu_hu|hu_hu_hu_mus_False|8_48 (ssRNA)
RNA: GGGAGUUCUACAGUCCGACGAUCCUGCGACCACUCAUCGGGCAACCGGGGCACCCCGAAAGCUUGAUCGAAGAGGCGGCUGUGUGCGUACCAGUCGUCCCGGAAUGGUUCCCAGCUCGGGCUCCGCAGCGAGAAGGAGGGCACCAACAGAGGAUUGAGCAUCA
B6: 19974894_19982776_1293_CDS_ENSMUSG00000002428_ENSMUST00000002502|mouse|control|control (ssRNA)
RNA: GGGAGUUCUACAGUCCGACGAUCAAUGUACUGUACAGAAAUUUUUCUUCUCUUAGGGCAGACGCUAGACAGCUGCGACAGAGUACAGCUACUCUUCUCCGGAGUUCCUGAAAUACUGGGUUCUUCACCACACGUGGAUGACUCCAACAGAGGAUUGAGCAUCA
B7: chr1:151206805:151206806:+_ENSG00000143398_ENST00000349792|hu_hu|FALSE|FALSE (ssRNA)
RNA: GGGAGUUCUACAGUCCGACGAUCCUUCUCUCGCUCUUUCUGGGAAGCCCGCCGUUUGUAGGUUGAGCCUUUGAGGUCAUAUUUGAUAUGCAUUUUUACCGAUCUUGGUAAAAGAUUGUUCAUCACCACAAUCCGAAUGUUCUUCAACAGAGGAUUGAGCAUCA
B8: chr1:95362928:95362929:-_ENSG00000117519_ENST00000538964|hu_hu|motif|central (ssRNA)
RNA: GGGAGUUCUACAGUCCGACGAUCAGACCACAUUUAGCAAUAAGCAUGAGUUUAGUCUUCCAUGUAGAAACCAGAUACACGGAACUGUAAAAAAAAAAAAAAAAAAAAAAAGUUUCCUAUUGUUUGAAAAUACCAGUUUAAUAUCAACAGAGGAUUGAGCAUCA
B9: chr11:9468696:9468697:+_ENSG00000205339_ENST00000379719|hu_hu|FALSE|FALSE (ssRNA)
RNA: GGGAGUUCUACAGUCCGACGAUCCAUUAACAAUAAUGUGAAAAUUAGAAUUAUGAAUUCAAAAAGCAGUGAAGUCUGAAAAUUUAAAAAGUAGACUAGGUAUUAGGGGAUUAAAGGUAAAGGAAGACGAGAAUGUUUCUUUAACAACAGAGGAUUGAGCAUCA
B10: chr5:69964302:69964303:+_ENSMUSG00000029208_ENSMUST00000154728|mus_hu|FALSE|FALSE (ssRNA)
RNA: GGGAGUUCUACAGUCCGACGAUCUGCAGUCUGGUUUGUUCGUUGGCUGAAUAAACAUGGGAGCUGAGAGCUCUGGAGAAAUACAGCCAUUUACUGGCUGUGAAAUCUCAAGUUAACUACUCUAAAAUCGCUUCGAUUAUGAAACAACAGAGGAUUGAGCAUCA
B11: chr4:175231952:175231953:+_ENSG00000164118_ENST00000503780|hu_hu|motif|central (ssRNA)
RNA: GGGAGUUCUACAGUCCGACGAUCAUUCAGAAGGUCCAUGUCACUACAAGAAGCGUAGUCUUCACUAACUUCAUUAAACUCGGUAAAUUCAUCAUUCUUUUUAGACAAAAGCAUUUCUGUUUCAAGAAGAGUGACACGACUAAGCAACAGAGGAUUGAGCAUCA
B12: 135118432_135118552_3022_ncRNA_ENSMUSG00000030795_ENSMUST00000128851|mouse|control|control (ssRNA)
RNA: GGGAGUUCUACAGUCCGACGAUCAUGAGCAAUACACUCAAGAUCUUUCUUGUAGUCCACACCUUCCUUCCCAGAUCUAGUUCCUAUAUAUUUGUCUGAGUACAUAUGUAGAAUUGCAUUGACAUCACUAUUUAAUAUAAAUAUCAACAGAGGAUUGAGCAUCA
B13: chr17:64801638:64801639:+_ENSG00000154229_ENST00000413366|hu_mus|hu_hu_hu_mus_False|1_98 (ssRNA)
RNA: GGGAGUUCUACAGUCCGACGAUCUAUAUAUAUAUAUAUAUACACACACAUAUAUAGUAAAACCCUAGUUAAACGUGUAAAGUAGCCAUUCAUUUUUAAAAUUACAUCUACAUUAAAAAAUUAAUAUAUCUGAUAGAGUGCCCACAACAGAGGAUUGAGCAUCA
B14: chr3:25639645:25639646:-_ENSG00000077097_ENST00000264331|hu_mus|FALSE|FALSE (ssRNA)
RNA: GGGAGUUCUACAGUCCGACGAUCAUCAGACAACACAUGACAUUUCAAUGAGUAAAAAAGAGCAUAAAACUGUAUGUGUAAGAACAAAAUGUUAAAAGGCCUACCACAAUAAUAAAAAACCAUCAAUUACAUCAUCACAUUAAACAACAGAGGAUUGAGCAUCA
B15: chr17:64801638:64801639:+_ENSG00000154229_ENST00000413366|hu_mus|hu_hu_hu_mus_False|28_88 (ssRNA)
RNA: B13 RNA with U38C, C42U, A43G, C44U, A53G, A114U, C142A, A143G
B16: chr1:84720644:84720645:-_ENSMUSG00000026219_ENSMUST00000027421|mus_hu|FALSE|FALSE (ssRNA)
RNA: GGGAGUUCUACAGUCCGACGAUCUGAAUUUUAAAUUAGAUCUUAACUGGAGAGAACAUGGGACAACAGAAGCCCAUGGGUAACGAAAAUUUGAGAACUGUGAGUUGUAUACAAAAAAAAAACUGUGAGCUGCACAGAUAAUAACAACAGAGGAUUGAGCAUCA
B17: chr17:64801638:64801639:+_ENSG00000154229_ENST00000413366|hu_mus|hu_hu_hu_mus_False|78_98 (ssRNA)
RNA: B13 RNA with A60G, C62G, C142A, A143G
B18: chr7:90019630:90019631:+_ENSMUSG00000057706_ENSMUST00000082237|mus_hu|motif|central (ssRNA)
RNA: GGGAGUUCUACAGUCCGACGAUCUAUAUCACUGAAUAGAAAAUAUGCUGGGUGAAGCAGAUCUAGAAGAUUUGUCUGAACCGGUAAAAUCUCCAUCCCAACAGAAUACUGUUCAAAACAUUACACAUUUUAUGGUUGUAAUUCCAACAGAGGAUUGAGCAUCA
B19: chr1:225611761:225611762:-_ENSG00000143815_ENST00000272163|hu_mus|hu_hu_hu_mus_True|1_18 (ssRNA)
RNA: GGGAGUUCUACAGUCCGACGAUCCCAGGCCAUCGGCCUCUGACCACUUCACCCUCAACAAACUUCCUACUUGGCAUUUUCUAAAAUUAGUCUGGCCGCGCUCCGGCGGGAACUCCAGACGGCUCCCGACAGUCACCCGCACAGCAACAGAGGAUUGAGCAUCA
B20: chr1:247070963:247070964:-_ENSG00000153207_ENST00000391829|hu_mus|motif|central (ssRNA)
RNA: GGGAGUUCUACAGUCCGACGAUCCUGAUUUGUCCUGUUGAUGUAACUCAGAGUAGAAAUGGCUACUCCCAAUGGGCUUACGGACUGGAAGCACAGGUGGCGCCCCUCUCUCAUCACUCUCUCUCUGAUGUGUGGUACUUCAGCCAACAGAGGAUUGAGCAUCA
B21: chr11:97025304:97025305:-_ENSMUSG00000001440_ENSMUST00000001479|mus_hu|FALSE|FALSE (ssRNA)
RNA: GGGAGUUCUACAGUCCGACGAUCAGCUACUACUCCAUCUGUGUGAUCCUCAUCUCCAGCAAUGUGGUCAAUGAAAGACAGAAUAAAUUCUACUCUGGGUUGUACCAGCAUCACAUCCGGGUGUACGUUCUCCUGAUCCCCCUUCAACAGAGGAUUGAGCAUCA
B22: chr2:25965407:25965408:-_ENSG00000143970_ENST00000336112|hu_hu|motif|central (ssRNA)
RNA: GGGAGUUCUACAGUCCGACGAUCCUGUGCUGCCUGAAUUAAAUCUCUGGCUAGGGUCUUUUCAUCAAAUGUUUGGCCUCGGGUGAACAGGUAAUUCUCCUUACUUAAAGUGGUUUGCUCAUUCAAUGGUAUCUCAGCCUUCACCAACAGAGGAUUGAGCAUCA

Residue numbers refer to the chain shown, from its start. The full ranking holds about 24,000 sequences; the median of “enrichment r” is about 0.99, and the highest 2% start at about 3.7. This excerpt belongs to a sample that is enriched for the highest values.

This assay concerns the target T1, UNK ZnF1-3. Briefly: nsRBNS (natural sequence RNA bind-n-seq); RBNS binding buffer (assumed for nsRBNS): 25 mM Tris pH 7.5, 150 mM KCl, 3 mM MgCl2, 0.01% Triton X-100, 500 ug/ml BSA, 20 U/ml SUPERase-In, 4 C; UNK is unkempt and MSI1 is Musashi-1; names of the RNAs are library labels; protein concentration not given here; high values mean tight binding.
In the case of B1, the binding signal is 1.06 enrichment R.
To B2 belongs 1.52 enrichment R; to B3, 0.694 enrichment R; to B4, 1.6 enrichment R.
To B5 belongs 1.04 enrichment R; to B6, 0.756 enrichment R.
Then B7, with 0.464 enrichment R; and B8, with 5.33 enrichment R.
In turn, B9 returned a binding signal of 5.89 enrichment R.
Then B10, with 0.663 enrichment R.
Then B11, with 0.772 enrichment R; and B12, with 1.78 enrichment R.
To B13 belongs 4.56 enrichment R; to B14, 1.63 enrichment R; to B15, 3.46 enrichment R.
B16 yielded a binding signal of 5.25 enrichment R.
On to B17, for which the binding signal came to 3.51 enrichment R.
Then B18, with 0.76 enrichment R; and B19, with 1.37 enrichment R; and B20, with 1.02 enrichment R.
To B21 belongs 1.13 enrichment R; to B22, 0.753 enrichment R.
